Test results from PubChem BioAssay (Tox21).
Values joined by “and” are separate entries in the source; they are usually repeats but may differ in a detail not shown here. Equal entries are not always repeated. Records with an inconclusive call do not appear. Some compounds were tested as several samples or in several runs, with calls that do not always agree. Active and inactive are the calls of the source. Unless noted, calls come from the whole dose curve; as a rule, active = well fitted curve in the direction sought with a large enough effect in the repeat runs; inconclusive = weak or mixed curves; inactive = no such curve, though single readings can be large; an effect the other way counts as inactive or inconclusive.

Legend:
[1] = A CellTox Green Cytotoxicity Assay to monitor cytotoxicity in HEK293 cells - 32 hour (AID 1224881); note: nearly all actives have a fitted effect of over 40% in size; note: potency is the fitted concentration of half-maximal effect
Procedure, shortened: (§1)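 HEK293 cells premixed with CellTox Green dye were seeded at 600 cells/well and left 5 h at 37 C/5% CO2 before pin transfer of 23 nL compound in DMSO. Fluorescence from dye bound to dead-cell DNA was read during 40 h treatment.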

[2] = A CellTox Green Cytotoxicity Assay to monitor cytotoxicity in HepG2 cells - 0 hour (AID 1224882); note: nearly all actives have a fitted effect of over 35% in size
Procedure, shortened: (§2)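 HepG2 cells were seeded together with the CellTox Green dye at 600 cells/well, left 5 h at 37 C/5% CO2, then given compounds in DMSO. Fluorescence from dye bound to dead-cell DNA was read repeatedly over 40 h of treatment at 37 C.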

[3] = A CellTox Green Cytotoxicity Assay to monitor cytotoxicity in HepG2 cells - 32 hour (AID 1224883); note: nearly all actives have a fitted effect of over 50% in size; note: potency is the fitted concentration of half-maximal effect
Procedure, shortened: as §2

[4] = A CellTox Green Cytotoxicity Assay to monitor cytotoxicity in HEK293 cells - 8 hour (AID 1224884); note: nearly all actives have a fitted effect of over 35% in size
Procedure, shortened: as §1

[5] = qHTS RealTime-Glo MT Cell Viability Assay in HepG2 cells - 16 hour (AID 1224885); note: nearly all actives have a fitted effect of over 50% in size
Procedure, shortened: (§3)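 Luminescence read-out: viable HepG2 cells reduce a prosubstrate to a NanoLuc substrate, giving a signal proportional to live cell number. Reads taken at 0, 8, 16, 24, 32 and 40 h of compound exposure at 37 C.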

[6] = qHTS RealTime-Glo MT Cell Viability Assay in HEK293 cells - 24 hour (AID 1224886); note: nearly all actives have a fitted effect of over 50% in size; note: potency is the fitted concentration of half-maximal effect; for activity change, negative = cytotoxicity: top concentration of the series differs between compounds
Procedure, shortened: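 Nonlytic real-time viability readout: viable cells convert prosubstrate to NanoLuc substrate, giving luminescence proportional to live cell number. HEK293, 600 cells/well, compound added after 5 h, continuous culture at 37 C.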

[7] = qHTS RealTime-Glo MT Cell Viability Assay in HEK293 cells - 8 hour (AID 1224887); note: nearly all actives have a fitted effect of over 50% in size; note: potency is the fitted concentration of half-maximal effect; for activity change, negative = cytotoxicity: top concentration of the series differs between compounds
Procedure, shortened: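 HEK293 cells mixed with RealTime-Glo reagents (NanoLuc plus cell-permeant prosubstrate) at 600 cells/well, preincubated 5 h at 37 C/5% CO2, then given 23 nL compound in DMSO. Nonlytic luminescence from viable cells was read at 0, 8, 16, 24, 32 and 40 h.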

[8] = A CellTox Green Cytotoxicity Assay to monitor cytotoxicity in HEK293 cells - 16 hour (AID 1224888); note: nearly all actives have a fitted effect of over 35% in size
Procedure, shortened: as §1

[9] = qHTS RealTime-Glo MT Cell Viability Assay in HepG2 cells - 0 hour (AID 1224889); note: nearly all actives have a fitted effect of over 50% in size
Procedure, shortened: as §3

[10] = A CellTox Green Cytotoxicity Assay to monitor cytotoxicity in HepG2 cells - 8 hour (AID 1224890); note: nearly all actives have a fitted effect of over 45% in size
Procedure, shortened: as §2

[11] = qHTS assay to identify small molecule antagonists of the estrogen receptor alpha (ER-alpha) signaling pathway using the BG1 cell line in the presence of 0.1 nM 17-beta-estradiol - cell viability counter screen (AID 1259241); note: nearly all actives have a fitted effect of over 40% in size
Procedure, shortened: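 Live-cell protease activity (CellTiter-Fluor fluorescence, 30 min) was read in the same wells after VM7Luc4E2 cells had been exposed to compounds with 0.1 nM 17beta-estradiol for 22 hr at 37C.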

[12] = qHTS assay to identify small molecule antagonists of the androgen receptor (AR) signaling pathway using the MDA cell line in the presence of 0.5 nM R1881 - cell viability counter screen (AID 1259242); note: nearly all actives have a fitted effect of over 45% in size; note: potency is the fitted concentration of half-maximal effect
Procedure, shortened: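 MDA-kb2 cells (human breast carcinoma, stably carrying MMTV-luciferase reporter) were exposed to compounds with 0.5 nM R1881 (final) for 16 hr at 37C, 0% CO2; viability then read as live-cell protease fluorescence (CellTiter-Fluor, 30 min) in the same wells.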

[13] = biological target: Estrogen receptor (Homo sapiens) (UniProt P03372); test: qHTS assay to identify small molecule antagonists of the estrogen receptor alpha (ER-alpha) signaling pathway using the BG1 cell line in the presence of 0.1 nM 17-beta-estradiol (AID 1259244); note: nearly all actives have a fitted effect of over 50% in size
Procedure, shortened: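 VM7Luc4E2 cells (endogenous full-length ER-alpha, stable 4xERE-luciferase) were grown 5 days in phenol red-free medium with charcoal-stripped FBS, then exposed 22 h at 37C to compounds plus 0.1 nM (final) 17beta-estradiol; ONE-Glo luminescence read-out.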

[14] = qHTS assay to identify small molecule phospholipidosis (PLD) inducers (AID 1259344; active = well fitted curve in the direction sought with a large enough effect; an effect the other way counts as inactive or inconclusive)
Procedure, shortened: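 Quantitative HTS in HepG2: compound plus LipidTOX Red dye for 24 h, paraformaldehyde fixation with Hoechst 33342, widefield high-content imaging; amiodarone as positive and DMSO as negative control.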

[15] = qHTS assay to identify small molecule HDAC inhibitors (AID 1259364); note: top concentration of the series differs between compounds; nearly all actives have a fitted effect of over 45% in size
Procedure, shortened: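 Wild-type HCT-116 cells were plated overnight, exposed to compounds for 2 h at 37 °C, then given HDAC-Glo class I/II luminogenic reagent for 30 min at room temperature before luminescence was read.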

[16] = qHTS assay to identify small molecule HDAC inhibitors - cell viability counter screen (AID 1259365)
Procedure, shortened: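 HCT-116 (wild type), 1,500 cells/well, overnight 37C/5% CO2; compound in DMSO 2hr; CellTiter-Glo 30min RT; luminescence read.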

[17] = qHTS assay to identify small molecule agonists of the sonic hedgehog signaling (Shh) pathway - cell viability counter screen (AID 1259366); note: nearly all actives have a fitted effect of over 50% in size; note: potency is the fitted concentration of half-maximal effect
Procedure, shortened: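 CellTiter-Fluor fluorescence read-out, 1 hr at 37C, added after 23hr compound exposure. Cells: 3T3 Gli1-Luc, an NIH/3T3 clone with stably integrated Gli1-Luc reporter, plated 4hr before compound.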

[18] = qHTS assay to identify small molecule antagonists of the sonic hedgehog signaling (Shh) pathway - cell viability counter screen (AID 1259367); note: nearly all actives have a fitted effect of over 55% in size; note: potency is the fitted concentration of half-maximal effect
Procedure, shortened: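 Seed 3T3 Gli1-Luc cells at 2,000 per well; incubate 4 hr; add compound in DMSO, then conditioned medium; incubate at 37C with 5% CO2; add CellTiter-Fluor after 23 hr; read fluorescence 1 hr later.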

[19] = qHTS assay to identify small molecule agonists of the sonic hedgehog signaling (Shh) pathway (AID 1259368; calls by dose curve; note: series mostly up to about 92 µM; nearly all actives have a fitted effect of over 15% in size)
Procedure, shortened: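 NIH/3T3-derived 3T3Gli1-Luc cells carrying a stably integrated Gli1 response element–firefly luciferase reporter were plated, left 4 hr at 37 C, then given compounds in DMSO for 24 hr. Luminescence was read 30 min after adding luciferase reagent.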

[20] = biological target: Androgen receptor (Homo sapiens) (UniProt P10275); test: qHTS assay to identify small molecule antagonists of the androgen receptor (AR) signaling pathway using the MDA cell line in the presence of 0.5 nM R1881 (AID 1259243); note: nearly all actives have a fitted effect of over 50% in size
Procedure, shortened: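 MDA-kb2 human breast carcinoma cells carrying an MMTV-luciferase reporter (AR- and GR-responsive) were plated, rested 5 hr at 37C, dosed with compounds, then stimulated with 0.5 nM R1881 (final) for 16 hr; luminescence was read after ONE-Glo.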
% is set by controls: 0 for no effect and ±100 for the full control effect.

Chain of Estrogen receptor (Homo sapiens) (P03372 whole entry, looked up): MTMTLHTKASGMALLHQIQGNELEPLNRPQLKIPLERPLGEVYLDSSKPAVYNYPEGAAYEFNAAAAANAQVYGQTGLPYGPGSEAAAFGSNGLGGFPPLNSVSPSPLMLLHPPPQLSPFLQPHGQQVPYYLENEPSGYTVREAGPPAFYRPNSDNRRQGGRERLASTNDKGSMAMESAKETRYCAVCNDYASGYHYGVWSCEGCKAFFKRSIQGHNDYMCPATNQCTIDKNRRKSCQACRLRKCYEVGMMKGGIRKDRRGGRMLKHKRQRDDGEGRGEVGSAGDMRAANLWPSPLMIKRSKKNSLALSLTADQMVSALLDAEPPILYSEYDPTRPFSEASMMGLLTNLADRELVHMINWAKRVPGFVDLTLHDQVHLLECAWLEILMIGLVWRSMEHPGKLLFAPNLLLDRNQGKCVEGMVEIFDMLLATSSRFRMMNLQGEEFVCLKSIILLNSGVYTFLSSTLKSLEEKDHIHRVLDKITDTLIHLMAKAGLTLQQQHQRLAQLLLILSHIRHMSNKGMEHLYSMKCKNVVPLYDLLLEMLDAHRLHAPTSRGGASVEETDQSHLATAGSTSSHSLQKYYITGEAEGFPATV
Chain of Androgen receptor (Homo sapiens) (P10275 whole entry, looked up): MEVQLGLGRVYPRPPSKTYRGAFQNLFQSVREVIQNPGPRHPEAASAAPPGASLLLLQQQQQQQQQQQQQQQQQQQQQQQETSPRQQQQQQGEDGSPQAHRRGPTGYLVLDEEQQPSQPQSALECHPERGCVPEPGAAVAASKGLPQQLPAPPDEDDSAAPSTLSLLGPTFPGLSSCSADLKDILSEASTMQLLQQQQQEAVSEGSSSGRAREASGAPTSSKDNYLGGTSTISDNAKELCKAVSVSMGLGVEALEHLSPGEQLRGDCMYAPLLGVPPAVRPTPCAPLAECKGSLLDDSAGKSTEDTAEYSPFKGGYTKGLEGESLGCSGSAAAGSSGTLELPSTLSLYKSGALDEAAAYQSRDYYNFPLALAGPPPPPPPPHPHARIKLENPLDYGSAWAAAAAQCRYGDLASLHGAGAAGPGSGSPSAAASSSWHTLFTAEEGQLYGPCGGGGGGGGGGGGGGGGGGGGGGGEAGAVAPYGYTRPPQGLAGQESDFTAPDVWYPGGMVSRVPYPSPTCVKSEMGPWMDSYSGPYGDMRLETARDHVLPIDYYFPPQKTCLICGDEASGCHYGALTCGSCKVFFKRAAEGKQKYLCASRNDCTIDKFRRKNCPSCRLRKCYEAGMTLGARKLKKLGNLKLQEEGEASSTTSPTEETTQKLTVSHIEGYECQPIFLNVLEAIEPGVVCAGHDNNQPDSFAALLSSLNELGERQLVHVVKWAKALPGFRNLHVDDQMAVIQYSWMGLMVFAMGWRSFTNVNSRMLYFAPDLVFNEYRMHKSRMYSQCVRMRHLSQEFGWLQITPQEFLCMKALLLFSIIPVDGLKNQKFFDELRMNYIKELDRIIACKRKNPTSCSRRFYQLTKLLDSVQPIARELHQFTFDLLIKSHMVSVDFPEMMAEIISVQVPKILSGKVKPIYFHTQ

CCC(Cc1c(I)cc(I)c(N)c1I)C(=O)O (stereo not given)
inactive: Potency [1] | Potency [2] | Potency [3] | Potency [4] | Potency [5] | Potency [6] | Potency [7] | Potency [8] | Potency [9] | Potency [10] | Potency [11] | Potency [12] | Potency [13] | Potency [14] | Potency [15] | outcome [16] | Potency [17] | Potency [18] | Potency [19]

C=C[C@H]1CN2CC[C@H]1C[C@@H]2[C@@H](O)c1ccnc2ccc(OC)cc12
42.9 µM (active) and inactive: Potency [7]
active: Potency [6] 48.2 µM
inactive: Potency [1] | Potency [2] | Potency [3] | Potency [4] | Potency [5] | Potency [8] | Potency [9] | Potency [10] | Potency [11] | Potency [12] | Potency [14] | Potency [15] | outcome [16] | Potency [17] | Potency [18]

CCc1cccc2c3c([nH]c12)C(CC)(CC(=O)O)OCC3 (stereo not given)
inactive: Potency [1] | Potency [2] | Potency [3] | Potency [4] | Potency [5] | Potency [6] | Potency [7] | Potency [8] | Potency [9] | Potency [10] | Potency [11] | Potency [12] | Potency [20] | Potency [13] | Potency [14] | Potency [15] | outcome [16] | Potency [17] | Potency [18] | Potency [19]

O=C1CCc2ccccc2O1
inactive and 21.9 µM (active): Potency [1]
inactive: Potency [2] | Potency [3] | Potency [4] | Potency [5] | Potency [6] | Potency [7] | Potency [8] | Potency [9] | Potency [10] | Potency [11] | Potency [12] | Potency [13] | Potency [15] | outcome [16] | Potency [17] | Potency [18] | Potency [19]

O=S1(=O)CCCO1
inactive: Potency [1] | Potency [2] | Potency [3] | Potency [4] | Potency [5] | Potency [6] | Potency [7] | Potency [8] | Potency [9] | Potency [10] | Potency [11] | Potency [12] | Potency [13] | Potency [15] | outcome [16] | Potency [17] | Potency [18] | Potency [19]

COC(=O)c1ccc(C)cc1
inactive: Potency [1] | Potency [2] | Potency [3] | Potency [4] | Potency [5] | Potency [6] | Potency [7] | Potency [8] | Potency [9] | Potency [10] | Potency [11] | Potency [12] | Potency [13] | Potency [15] | outcome [16] | Potency [17] | Potency [18] | Potency [19]

CCCCCCCCCCCCCO
inactive: Potency [1] | Potency [2] | Potency [3] | Potency [4] | Potency [5] | Potency [6] | Potency [7] | Potency [8] | Potency [9] | Potency [10] | Potency [11] | Potency [12] | Potency [13] | Potency [15] | outcome [16] | Potency [17] | Potency [18] | Potency [19]

C/C=C/C(=O)N(CC)c1ccccc1C
inactive: Potency [1] | Potency [2] | Potency [3] | Potency [4] | Potency [5] | Potency [6] | Potency [7] | Potency [8] | Potency [9] | Potency [10] | Potency [11] | Potency [12] | Potency [13] | Potency [14] | Potency [15] | outcome [16] | Potency [17] | Potency [18] | Potency [19]

O=[Se](O)O
active: Potency [1] 39 µM | Potency [3] 24.6 µM | Potency [12] 13.7 µM
inactive: cytotoxicity increase [1] -8.61% [at 15.8 µM] | Potency [2] | cytotoxicity increase [3] 9.15% [at 15.8 µM] | Potency [4] | Potency [5] | activity change, negative = cytotoxicity [6] -26.2% [at 15.8 µM] | Potency [7] | Potency [8] | Potency [9] | Potency [10] | viability change, negative = cytotoxic [12] -4.23% [at 19 µM] | activity change, negative = inhibition [13] -20.4% [at 19 µM] | Potency [15] | outcome [16] | Potency [17] | Potency [18] | Potency [19]

CCC(=O)O[C@H]1[C@H](O[C@@H]2[C@@H](C)[C@H](O[C@H]3C[C@@](C)(OC)[C@@H](O)[C@H](C)O3)[C@@H](C)C(=O)O[C@H](CC)[C@@](C)(O)[C@H](O)[C@@H](C)C(=O)[C@H](C)C[C@@]2(C)O)O[C@H](C)C[C@@H]1N(C)C
28.9 µM (active) and inactive: Potency [1]
active: Potency [18] 14.4 µM
16.1 µM (active) and inactive: Potency [17]
inactive: Potency [2] | Potency [3] | Potency [4] | Potency [5] | Potency [6] | Potency [7] | Potency [8] | Potency [9] | Potency [10] | Potency [11] | Potency [12] | Potency [15] | outcome [16] | Potency [19]

C[N+](C)(C)CCO
inactive: Potency [1] | Potency [2] | Potency [3] | Potency [4] | Potency [5] | Potency [6] | Potency [7] | Potency [8] | Potency [9] | Potency [10] | Potency [11] | Potency [12] | Potency [14] | Potency [15] | outcome [16] | Potency [17] | Potency [18] | Potency [19]

OC[C@H]1O[C@@H]2O[C@H]3[C@H](O)[C@@H](O)[C@@H](O[C@H]4[C@H](O)[C@@H](O)[C@@H](O[C@H]5[C@H](O)[C@@H](O)[C@@H](O[C@H]6[C@H](O)[C@@H](O)[C@@H](O[C@H]7[C@H](O)[C@@H](O)[C@@H](O[C@H]1[C@H](O)[C@H]2O)O[C@@H]7CO)O[C@@H]6CO)O[C@@H]5CO)O[C@@H]4CO)O[C@@H]3CO
inactive and 25.7 µM (active): Potency [18]
inactive: Potency [1] | Potency [2] | Potency [3] | Potency [4] | Potency [5] | Potency [6] | Potency [7] | Potency [8] | Potency [9] | Potency [10] | Potency [11] | Potency [12] | Potency [13] | Potency [14] | Potency [15] | outcome [16] | Potency [17] | Potency [19]

Clc1ccc(Sc2cc(Cl)c(Cl)cc2Cl)cc1
inactive: Potency [1] | Potency [2] | Potency [3] | Potency [4] | Potency [5] | Potency [6] | Potency [7] | Potency [8] | Potency [9] | Potency [10] | Potency [12] | Potency [15] | outcome [16] | Potency [17] | Potency [18] | Potency [19]

CN(C)/N=N/c1nc[nH]c1C(N)=O
inactive: Potency [1] | Potency [2] | Potency [3] | Potency [4] | Potency [5] | Potency [6] | Potency [7] | Potency [8] | Potency [9] | Potency [10] | Potency [12] | Potency [13] | Potency [14] | Potency [15] | outcome [16] | Potency [17] | Potency [18] | Potency [19]
